These results are taken from PubChem BioAssay AID1259343 (VanderVen Lab, College of Veterinary Medicine, Cornell …, 2017).

About 2,900 (47%) of roughly 6,200 compounds were called active. No stated cut-off is given here; in the data, active means inhibition above about 50%; inactive means the rest. The set was probably picked from earlier hits. The list shows a part of the results.

A short description of the assay: Mycobacterium tuberculosis growth inhibition, primary screen (AID 1259343). The settings on record: inhibition: at 10 µM, stronger effect = higher value; outcome: 10 uM.
In the case of `COc1ccccc1N1C(=O)C(Cl)=C(Nc2ccc(S(N)(=O)=O)cc2)C1=O`, the inhibition was -0.54% (inactive). In the case of `Cc1ccc(C)c2c3c([nH]c12)-c1nonc1CC3`, the inhibition was 34.5% (inactive). For `O=C(Nc1ccc(C(F)(F)F)[nH]c1=O)c1ccccc1`, the inhibition is -22.3% (inactive). Turning to `O=C1N=C2OC(C(=O)Nc3cccc(Cc4ccccc4)c3)=CN2CCN1`, the inhibition is 91.3% (active). As for `COC(=O)c1ccc(CNC(=O)c2ccc3c(c2)OCO3)cc1`, the inhibition is 55.5% (active). As for `FC(F)(F)c1nc(Nc2ccc3c(c2)OCCCO3)c2ccccc2n1`, the figure is 100% (active). As for `Cc1ccc(-n2cc(-c3ccccc3)c3c(NCCCO)ncnc32)cc1Cl`, the entry is “inactive”; as for `Cc1nnc(SCc2cccc3ccccc23)[nH]c1=O`, 88.9% (active); as for `CCCCCNC(=O)C1CCN(C(=O)c2oc3ccc(Cl)cc3c2C)CC1`, 29.4% (inactive). As for `CN(c1ccccc1)c1nnc(C(O)c2cc(F)c(F)c(F)c2)s1` (stereo unspecified), the inhibition was 69.1% (active). Regarding `COc1ccc(-c2nc(CN(C)Cc3ccc4nsnc4c3)c(C)o2)c(C)c1C`, the inhibition was 12.7% (inactive).

On to `Brc1ccc(CSc2nc3ncccc3[nH]2)cc1`, for which the inhibition was 34% (inactive). On to `N#Cc1cccc(CN2CCN3C(C(=O)Nc4ccc(-n5cccn5)cc4)=COC3=NC2=O)c1`, for which the inhibition is 85.8% (active). Take `Cc1c(N)c(C)c([N+](=O)[O-])c(C)c1[N+](=O)[O-]`: the inhibition is -53.9% (inactive). The value for `CC(Sc1ncnc2c1nnn2-c1ccc(F)cc1)c1ccccc1` (stereo unspecified) was 82.1% (active).

Regarding `O=C(c1ccc(Oc2ccc(Cl)cc2)c(F)c1)N1CCC(O)CC1`, the inhibition was 5.66% (inactive). On to `CC1CCC(NC(=O)CSc2nnc(C(C)C)o2)CC1` (stereo unspecified), for which the inhibition was 32.9% (inactive).

On to `Clc1ccc(OCCOCCOc2ccc(Cl)cc2)cc1`, for which the inhibition was 21.3% (inactive). On to `Cc1cc(=O)[nH]c(-n2nc(C3CC3)cc2NC(=O)c2ccccc2C(F)(F)F)n1`, for which the inhibition is 99.9% (active).

For the compound `CCCN(CCC)C(=O)c1nn(-c2ccccn2)c2nccc(-c3cccs3)c12`, the inhibition was 41.7% (inactive). The value for `CCOc1ccc(CSc2n[nH]c(-c3ccccn3)n2)nc1` was 99.6% (active); that for `Cc1cc(CNC(=O)CS(=O)(=O)Cc2cccc(Cl)c2)ccc1F` was 15.5% (inactive).

Turning to `Cc1cccc(SC2CCN(c3nncc(-c4ccccc4)n3)CC2)c1`, the inhibition was 32.6% (inactive).

For `COc1ccc(Nc2ccc(Nc3ccc([N+](=O)[O-])cc3[N+](=O)[O-])cc2)cc1`, the inhibition is 94.7% (active). The value for `Cc1nc(CNc2ccc3c(c2)CCN3C(=O)OC(C)(C)C)cs1` was 29.2% (inactive); that for `O=[N+]([O-])c1ccc(Oc2ccc(-c3ccccc3)cc2)cc1` was -41% (inactive); that for `Cc1cc(=O)[nH]c(-n2nc(C3CC3)cc2NC(=O)c2ccco2)n1` was -24.5% (inactive). The value for `CCc1ccc(-c2nc(SC3CCCCC3=O)n[nH]2)cc1` (stereo unspecified) was 57.1% (active). `COC(=O)Cc1ccc(NC(=O)c2cnccn2)cc1`: the inhibition is 87.5% (active). Take `Cc1cccc(C)c1OC1CCN(c2cncc(C(N)=O)n2)CC1`: the inhibition was 95.8% (active). As to `O=C(CCl)Nc1ncc(Cc2ccccc2)s1`, the inhibition is -18.1% (inactive). As for `CC(O)c1cccc(OCc2ccc(S(=O)(=O)C(F)F)cc2)c1` (stereo unspecified), the inhibition is 88.2% (active). On to `CNc1snc(C)c1C(=O)NCc1ccc2c(c1)CCC2`, for which the inhibition is 39.8% (inactive).

On to `CC1CCN(C(=O)c2ccc(-c3ccc(F)c(F)c3)s2)CC1`, for which the inhibition is 65.3% (active). With `Cc1nc(CNS(=O)(=O)c2c(C)c(C)c(C)c(C)c2C)cs1`, the inhibition was 6.48% (inactive).

`CC(C)(C)C(=O)COC(=O)CNC(=O)c1ccccc1`: the inhibition is 93.8% (active). As for `CCCOC(=O)COc1ccc2c(oc(=O)c3ccccc32)c1C`, the figure is 84% (active). The value for `O=c1c(Cl)cc(C(F)(F)F)cn1Cc1coc(-c2cccs2)n1` was 25.7% (inactive); that for `O=C(Nc1cccc(-c2cccc(Cl)c2)c1)C1CCN(C(=O)C2CCCO2)CC1` (stereo unspecified) was 9.39% (inactive); that for `O=C(NCC1CCCCO1)c1coc(COc2cccc(C(F)(F)F)c2)n1` (stereo unspecified) was 0.47% (inactive). For `CCc1c(C)nc(-n2nc(C)cc2NC(=O)Cc2ccc(OC)c(OC)c2)[nH]c1=O`, the inhibition was 101% (active). Turning to `CN(C)c1ccc(C=NC2=NN(c3ccccc3)CC2)cc1`, the inhibition is 90.3% (active). As for `Cc1ccc(Cl)c2sc(NCCN(C)C)nc12`, the inhibition is 36.2% (inactive).

Take `COC(=O)CCc1c(C)nn(-c2nc(C)c(C)c(=O)[nH]2)c1C`: the inhibition was 101% (active).

As for `S=c1[nH]nc(COc2ccc(Cl)cc2Cl)o1`, the inhibition was 79.7% (active).

Take `Cc1cc(=O)[nH]c(-n2nc(C)cc2NC(=O)c2ccc3ccccc3c2)n1`: the inhibition was 94.6% (active). As for `CCc1ccccc1Nc1nnc(SCC(=O)NC(C)C)s1`, the figure is 102% (active); as for `CN(Cc1ccccc1)Cc1cc(C(=O)NCc2cccc(F)c2F)no1`, 38.5% (inactive); as for `CCOc1ccc2cc(C(=O)C(C#N)C(=O)c3ccsc3)[nH]c2c1` (stereo unspecified), 12.1% (inactive). `Ic1ccc(OCCN2CCc3ccccc3C2)cc1`: the inhibition was 46.5% (inactive).

On to `Cc1oc(-n2cccc2)c(C#N)c1C(=O)OCc1cc(=O)n2c(C)csc2n1`, for which the inhibition was -7.14% (inactive). As for `Fc1ccc(C2=CC(c3ccc4c(c3)OCO4)n3nc(C(F)(F)F)nc3N2)cc1` (stereo unspecified), the figure is 74.3% (active); as for `O=c1c(Cl)c(Cl)cnn1-c1ccc(NC2CC2)c(Cl)c1`, 91.2% (active); as for `COc1cccc(Cn2c(=O)c(C(=O)N3CCCC3)nn(-c3cc(C)cc(C)c3)c2=O)c1`, 3.71% (inactive). Consider `O=C(CCCn1c(=O)oc2ccccc21)Nc1cccc(-c2ccsc2)c1`, for which the inhibition is 34.8% (inactive). The value for `O=c1oc2ccccc2c(O)c1C(c1cncs1)c1c(O)c2ccccc2oc1=O` was -17.6% (inactive); that for `Fc1ccc(Cn2nnc3c(=S)nc[nH]c32)cc1` was 101% (active). For `O=C1/C(=C\c2ccc(Cl)cc2)COc2ccccc21`, the inhibition is 93.1% (active). Take `CCS(=O)(=O)c1ccc(NC(=O)Cc2ccc(Cl)c(Cl)c2)cc1`: the inhibition is 41.3% (inactive). The value for `CCc1c(C)nc(-n2nc(C)cc2NC(=O)c2cccs2)[nH]c1=O` was 101% (active).

Take `NNc1ccc2c(Cl)cc(Cl)c(O)c2n1`: the inhibition was 99.5% (active). Take `N#Cc1c(Cl)nsc1NCCC1CC2CCC1C2` (stereo unspecified): the inhibition was 96.1% (active). For the compound `Oc1c(C(c2ccc(F)cc2)N2CCOCC2)ccc2cccnc12` (stereo unspecified), the inhibition was 82.2% (active). As for `CNC(=O)c1ccccc1NC(=O)c1ccc(C)c(Br)c1`, the figure is 23.1% (inactive). The value for `CCc1sc(-c2nnc(CSc3nnc(-c4ccco4)o3)o2)cc1C` was -15.2% (inactive). As for `CCCNC(=O)C(C)NC(=O)c1ccc(Oc2ccc(F)cc2)cc1` (stereo unspecified), the figure is 62.5% (active).

The inhibition is the drop in the measured response relative to a control, in per cent.
